The text below walks through data of PubChem BioAssay AID1851 (National Center for Advancing Translational Sciences (NCATS), 2009).

Out of some 16,000 compounds screened, about 2,600 (16%) were called active. Roughly 20% stayed inconclusive and do not appear here. Calls come from the whole dose curve; as a rule, active = well fitted curve in the direction sought with a large enough effect; inconclusive = small, poorly fitted or top-dose-only effect, or effect the other way; inactive = no such curve, though single readings can be large or run the other way. Only a sample is shown.
% is set by controls: 0 for no effect and ±100 for the full control effect.

The target of this assay is Cytochrome P450 2D6 (Homo sapiens) (UniProt P10635). Nature of the assay: Cytochrome panel assay with activity outcomes. Particulars: recombinant CYP, pro-luciferin dealkylation, luminescence, p450-cyp2d6; series mostly up to 57.1 µM; activity, negative = inhibition: at the top concentration.
Sequence of Cytochrome P450 2D6 (Homo sapiens) (P10635 whole entry, looked up): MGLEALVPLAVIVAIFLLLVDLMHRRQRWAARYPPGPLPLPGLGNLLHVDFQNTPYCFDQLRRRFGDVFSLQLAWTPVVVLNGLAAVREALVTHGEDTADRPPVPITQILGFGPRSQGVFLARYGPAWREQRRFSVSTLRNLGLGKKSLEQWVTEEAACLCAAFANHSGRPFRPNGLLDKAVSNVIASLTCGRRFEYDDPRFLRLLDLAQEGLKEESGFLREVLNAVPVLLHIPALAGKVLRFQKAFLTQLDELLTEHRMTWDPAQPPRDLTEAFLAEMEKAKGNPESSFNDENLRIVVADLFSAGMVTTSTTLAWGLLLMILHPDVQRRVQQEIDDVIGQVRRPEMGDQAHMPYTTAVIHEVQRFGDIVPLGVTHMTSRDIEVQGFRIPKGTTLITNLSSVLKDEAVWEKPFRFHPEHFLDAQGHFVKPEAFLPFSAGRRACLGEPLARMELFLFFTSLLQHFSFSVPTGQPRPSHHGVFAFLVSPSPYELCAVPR
`Clc1ccc(N2CCCCCC2)nn1`: the “activity, negative = inhibition” value was -3.2% (inactive).

Broadly, the AC50 is the midpoint of the concentration-response curve, whichever way the signal moves. Take `Cc1cccc(N(NC(=O)C(C)(C)O)C(=O)c2ccccc2)c1`: the “activity, negative = inhibition” value is 3.13% (inactive).

Take `CC(=O)NNC(=O)C(O)(c1ccccc1)c1ccccc1`: the “activity, negative = inhibition” value was 4.64% (inactive).

Turning to `COc1ccccc1CNc1cc(-c2ccoc2)ncn1`, the AC50 was 15.8 µM (active).

On to `Cc1ccc(C(=O)Nc2ccc(C(=O)/C=C/c3cccs3)cc2)cc1`, for which the “activity, negative = inhibition” value was 17.8% (inactive).

In the case of `Cc1onc(-c2ccccc2)c1C(=O)NC(CC(=O)O)c1ccc(OC(C)C)cc1` (stereo unspecified), the “activity, negative = inhibition” value is 3.77% (inactive).

For `C#CCCCO/N=C1/C[C@@H](O)[C@@H](O)[C@@H]2[C@@H]3C(=O)N(C4CCCCC4)C(=O)[C@H]3CC[C@@H]12`, the “activity, negative = inhibition” value is 13% [at 11.4 µM] (inactive).

In the case of `Nc1nccc(Nc2ccc(S(N)(=O)=O)cc2)n1`, the activity, negative = inhibition is -5.16% [at 11.4 µM] (inactive).

As for `CCCS(=O)(=O)N1CCCC(C(=O)NCCCN2CCN(c3ccccc3F)CC2)C1` (stereo unspecified), the AC50 was 10 µM (active).

`O=c1c2ccccc2nc2n1CCc1c-2[nH]c2ccccc12`: the “activity, negative = inhibition” value was -4.05% (inactive).

As to `COc1ccc(S(=O)(=O)NC2(C(F)(F)F)N=C3SCCN3C2=O)cc1` (stereo unspecified), the “activity, negative = inhibition” value is 8.37% (inactive).

Turning to `O=C(O)c1nnsc1-c1csnn1`, the “activity, negative = inhibition” value is -6.92% [at 11.4 µM] (inactive).

Regarding `c1cncc(-c2nnc3n2C2(CCCCC2)Cc2ccccc2-3)c1`, the “activity, negative = inhibition” value is -2.67% (inactive).

As to `CC(=O)NCCC(=O)Nc1sc2c(c1-c1nc3ccccc3[nH]1)CCCC2`, the “activity, negative = inhibition” value is -28.3% (inactive).

As for `Nc1nc(-c2cccnc2)cc(-c2cc(-c3cccnc3)nc(N)n2)n1`, the activity, negative = inhibition is -6.86% [at 11.4 µM] (inactive).

For `COc1ccccc1CN1CC2(CCN(C(=O)c3ccncc3)CC2)C1`, the AC50 was 0.794 µM (active).

With `O=C(O)COc1ccc(OCCNC[C@@H](O)COc2ccccc2)cc1`, the “activity, negative = inhibition” value is -10.1% (inactive).

Take `COC(Cc1nnc(SC)n1-c1ccccc1)OC`: the “activity, negative = inhibition” value is 10.6% (inactive).

On to `COc1ccc2cc3cc(C(=O)Nc4ccc5c(c4)OCO5)oc3nc2c1`, for which the “activity, negative = inhibition” value is -26.3% (inactive).

`COc1ccc(OC)c(C(=O)CSc2nnc(Cc3cccs3)n2CCc2ccccc2)c1`: the AC50 was 5.62 µM (active).

Consider `Cn1c(=O)c(-c2ccccc2)nc2cnc(N3CCNCC3)nc21`, for which the “activity, negative = inhibition” value was -5.95% (inactive).

With `CN(C)/C(CN1CCOCC1)=C1\N=C(c2ccccc2)OC1=O`, the “activity, negative = inhibition” value was 5.8% (inactive).

Regarding `Clc1ccc(C2=C3CCCCn4c(-c5ccccc5)c[n+](c43)C2)cc1`, the AC50 is 1 µM (active).

Turning to `CCCc1nc(SCC(=O)NNC(=O)C2CCCCC2)c2ccccc2n1`, the “activity, negative = inhibition” value is 7.9% (inactive).

For the compound `CCOc1cccc(OCCCNCCCOC)c1`, the AC50 is 11.2 µM (active).

On to `O=C(COc1ccc(Br)cc1)Nc1ccc([N+](=O)[O-])cn1`, for which the “activity, negative = inhibition” value is -1.99% (inactive).

With `CCOc1ccc(N2C(=O)CN=C2Nc2ccccc2F)cc1`, the “activity, negative = inhibition” value was -7.99% (inactive).

For the compound `O=c1[nH]ncn2cccc12`, the “activity, negative = inhibition” value was 1.89% (inactive).

Regarding `Cc1ccc(C(=O)C(OC(=O)COc2ccccc2C)c2ccccc2)cc1` (stereo unspecified), the “activity, negative = inhibition” value is -11.8% (inactive).

Turning to `CN(C)CCCNC(=O)CCc1nc2ccccc2c(=O)[nH]1`, the “activity, negative = inhibition” value is -8.88% (inactive).

Regarding `C[C@@H](CCC(=O)O)C(=O)O`, the activity, negative = inhibition is 1.74% [at 11.4 µM] (inactive).

Regarding `O=C(O/N=C\c1ccc(N2CCCCC2)c([N+](=O)[O-])c1)c1c(F)cccc1F`, the “activity, negative = inhibition” value is 7.86% (inactive).

With `O=C(Oc1ccccc1[N+](=O)[O-])c1cccnc1`, the “activity, negative = inhibition” value was -12.6% (inactive).

On to `O=C1[C@H]2[C@H]3[C@H](O)[C@H](O)C/C(=N/OC[C@@H](O)COCc4ccco4)[C@@H]3CC[C@@H]2C(=O)N1C[C@@H]1CCCO1`, for which the “activity, negative = inhibition” value was 3.77% [at 11.4 µM] (inactive).

Turning to `COc1cc(/C=C/C(=O)N2CCN(CC(O)COc3ccccc3)CC2)cc(OC)c1OC` (stereo unspecified), the “activity, negative = inhibition” value was -5.83% (inactive).

As to `COC(=O)C/C=C\[C@@H](C)[C@@H](/C=N\O[C@@H](C)c1cc(-c2c(C)cc(C)cc2C)no1)OC`, the “activity, negative = inhibition” value was -10.8% [at 11.4 µM] (inactive).

`S=c1nc[nH]c2c1ncn2Cc1ccco1`: the activity, negative = inhibition is 1.42% [at 11.4 µM] (inactive).

Regarding `Cc1ccc(OCC(=O)NNC(=O)c2cc3ccccc3o2)cc1`, the “activity, negative = inhibition” value was 3.8% (inactive).

Consider `CC1=NNC(=S)NCCCN2CCN(CCCNC(=S)NN=C(C)C=NNC(=S)NCCCN3CCN(CCCNC(=S)NN=C1)CC3)CC2`, for which the activity, negative = inhibition is -0.261% [at 11.4 µM] (inactive).

Consider `O=C(O)/C=C/c1cn(-c2ncc(C(F)(F)F)cc2Cl)c2ccccc12`, for which the “activity, negative = inhibition” value is 14.4% (inactive).

`O=C(c1cccc(F)c1)N1CCC2(CC1)CN(c1ccncc1)C2`: the “activity, negative = inhibition” value is -4.06% (inactive).

For `CSc1nc2ccc3nc(NC(=O)c4cccs4)sc3c2s1`, the “activity, negative = inhibition” value was -24.7% (inactive).

As for `C1CCc2nnnn2CC1`, the “activity, negative = inhibition” value is -1.71% (inactive).

Take `O=c1onc2n1-c1cc(Br)ccc1OC2`: the “activity, negative = inhibition” value is -11.9% (inactive).

With `COC(=O)[C@H](C)[C@H]1C[C@]1(C)[C@H](NC(=O)OCc1ccccc1)c1ccccc1`, the “activity, negative = inhibition” value was 5.73% (inactive).

Turning to `O=C(N/N=C/c1cccc(C(F)(F)F)c1)C1CCN(c2ncc(C(F)(F)F)cc2Cl)CC1`, the “activity, negative = inhibition” value is 25.5% (inactive).

Turning to `COc1ccc(N2CCN(c3nc(Nc4ccc(F)cc4)nc(OC)n3)CC2)cc1`, the “activity, negative = inhibition” value was 0.148% (inactive).

In the case of `Cc1ccc(COc2ccc(Br)cc2/C=N/O)cc1`, the AC50 was 17.8 µM (active).

Turning to `Cc1ccccc1-c1nc(CS(=O)CC(=O)NCCN2CCN(Cc3ccccc3)CC2)c(C)o1` (stereo unspecified), the AC50 is 14.1 µM (active).

In the case of `O=C(CS(=O)c1cccc(Cl)c1)Nc1ccccc1Cl` (stereo unspecified), the “activity, negative = inhibition” value is -31.7% (inactive).

On to `CN(C)c1ncc2nc(-c3cc(F)cc(F)c3)c(=O)n(C[C@H]3CCCO3)c2n1`, for which the “activity, negative = inhibition” value was -0.128% (inactive).
